Inconclusive results are not listed. Active and inactive are the calls of the source. The call rests on the fitted dose curve; in most records, active means well fitted inhibition curve with a large enough effect; inconclusive means small, poorly fitted or top-dose-only effect; inactive means flat fitted curve, though single readings scatter.
Test: Drug repurposing screens with cells derived from glioblastoma tumor samples (AID 1345199); further: nearly all actives have a fitted effect of over 40% in size
Details: GBM patient neurospheres viability, ATP luminescence, 48 h
Protocol: CD133+ cells were isolated from GBM patient biopsies and cultured as neurospheres. Neurospheres from four patients were used to screen the NCATS pharmaceutical collection (NPC) library of approved drugs and bioactive compounds. […] The neurospheres were incubated with drugs for 48 hours in 1536-well format, then assayed with an ATP content cell viability assay. […] These hits were cherry picked to confirm activity in the four original GBM lines screened plus three other slower growing GMB lines (unable to yield enough cells for a full primary screen). Variable activities of the confirmed primary hits in the different GBM patient lines were observed. The patient line 206 responded to the greatest number of compounds and line 923 responded to the least amount of active compounds.

[1] = at 45.9 µM (top of the series), tumour line B
[2] = at 45.9 µM (top of the series), tumour line D
[3] = at 46 µM (top of the series), tumour line A
[4] = at 46.1 µM (top of the series), tumour line C
[5] = at 91.6 µM (top of the series), tumour line A
[6] = at 91.6 µM (top of the series), tumour line B
[7] = at 91.6 µM (top of the series), tumour line D
[8] = at 99.2 µM (top of the series), tumour line C
On the % scale 0 is the no-effect control and ±100 the full control effect; potency means the concentration at half of the fitted maximal effect.

Cc1nc([N+](=O)[O-])cn1-c1ccc([N+](=O)[O-])cc1
inactive: activity, negative = cell killing [1] -9.26% | activity, negative = cell killing [2] -5.48% | activity, negative = cell killing [3] -16.5% | activity, negative = cell killing [4] 4.99%

C1N2CN3CN1CN(C2)C3
inactive: activity, negative = cell killing [1] -5.59% | activity, negative = cell killing [2] -12.9% | activity, negative = cell killing [3] -29.1% | activity, negative = cell killing [4] 5.12%

CN1CCC(=C2c3ccccc3CCc3cccnc32)CC1
inactive: activity, negative = cell killing [1] -11.9% | activity, negative = cell killing [2] -28.7% | activity, negative = cell killing [4] -24%
active: Potency (tumour line A) 11.2 µM

O=C1CC[C@H](C(=O)N2CCCCC2)N1
inactive: activity, negative = cell killing [1] 5.57% | activity, negative = cell killing [2] 0.144% | activity, negative = cell killing [3] -19.7% | activity, negative = cell killing [4] 1.57%

CCN1CCN(C(=O)N[C@@H](C(=O)N[C@@H]2C(=O)N3[C@@H]2SC(C)(C)[C@H]3C(=O)O)c2ccccc2)C(=O)C1=O
inactive: activity, negative = cell killing [1] -6.11% | activity, negative = cell killing [2] -1.23% | activity, negative = cell killing [3] -24% | activity, negative = cell killing [4] 3.83%

O=P(O)(O)OCC(O)CO (configuration not stated)
inactive: activity, negative = cell killing [1] -9.32% | activity, negative = cell killing [2] 5.18% | activity, negative = cell killing [3] -22.7% | activity, negative = cell killing [4] -0.918%

CC(C)OC(=O)c1cc2c(OCC(O)CNC(C)(C)C)cccc2[nH]1 (configuration not stated)
active: Potency (tumour line A) 11.2 µM | Potency (tumour line D) 22.4 µM
inactive: activity, negative = cell killing [1] -15.9%

O=C(c1ccccc1)c1ccccc1
inactive: activity, negative = cell killing [1] 2.19% | activity, negative = cell killing [2] 8.55% | activity, negative = cell killing [3] -8.04% | activity, negative = cell killing [4] -0.361%

CCCCNc1ccc(C(=O)OCCN(CC)CC)cc1
inactive: activity, negative = cell killing [4] -27.5%
active: Potency (tumour line A) 14.1 µM | Potency (tumour line D) 14.1 µM

c1ccc2occc2c1
inactive: activity, negative = cell killing [5] -19.3% | activity, negative = cell killing [6] -4.88% | activity, negative = cell killing [7] -16% | activity, negative = cell killing [8] 4.01%

O=C(Oc1ccccc1)c1cccc(C(=O)Oc2ccccc2)c1
inactive: activity, negative = cell killing [5] -20.2% | activity, negative = cell killing [6] -23.3% | activity, negative = cell killing [7] -9.21% | activity, negative = cell killing [8] 1.54%

From PubChem BioAssay (NCATS)
